# Data reported in the supplement of paper PMC6411743.
# ± gives the standard deviation of the averaged measurements. Targets with the largest changes are over-represented here; the source holds about 6,200 in all.
# Tests used:
# Assay in all cases: NP40-soluble protein abundance relative to vehicle (solubility fold change) (ratio); higher = more soluble protein in presence of AMP-PNP
# UniProt Q58A45|Q58A45-3 = target: T1, UniProt Q58A45|Q58A45-3
# T1 sequence (whole entry): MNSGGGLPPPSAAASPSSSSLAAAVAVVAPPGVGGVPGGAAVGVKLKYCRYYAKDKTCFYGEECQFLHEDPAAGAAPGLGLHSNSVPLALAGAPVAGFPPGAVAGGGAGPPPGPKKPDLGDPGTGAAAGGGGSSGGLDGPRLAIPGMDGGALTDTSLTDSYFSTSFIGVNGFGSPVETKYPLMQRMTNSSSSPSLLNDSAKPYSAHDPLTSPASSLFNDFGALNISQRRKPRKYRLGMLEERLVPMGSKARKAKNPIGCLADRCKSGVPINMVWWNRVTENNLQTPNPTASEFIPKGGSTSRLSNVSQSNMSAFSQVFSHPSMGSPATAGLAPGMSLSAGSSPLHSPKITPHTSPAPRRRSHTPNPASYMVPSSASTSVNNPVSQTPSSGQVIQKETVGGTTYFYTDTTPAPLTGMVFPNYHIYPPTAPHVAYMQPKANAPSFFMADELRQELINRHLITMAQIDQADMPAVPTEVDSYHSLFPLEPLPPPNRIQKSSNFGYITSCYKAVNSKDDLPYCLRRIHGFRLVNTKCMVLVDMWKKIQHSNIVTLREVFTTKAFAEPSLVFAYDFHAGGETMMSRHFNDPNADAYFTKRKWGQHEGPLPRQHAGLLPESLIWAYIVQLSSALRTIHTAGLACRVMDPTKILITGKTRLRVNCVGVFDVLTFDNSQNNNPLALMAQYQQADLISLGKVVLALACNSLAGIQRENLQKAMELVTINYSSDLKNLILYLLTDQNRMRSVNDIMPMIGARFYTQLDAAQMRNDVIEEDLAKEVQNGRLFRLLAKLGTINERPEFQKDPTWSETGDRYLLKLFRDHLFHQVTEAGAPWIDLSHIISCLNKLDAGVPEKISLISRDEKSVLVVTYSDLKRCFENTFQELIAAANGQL
# Method in brief: (§1)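 Crude Jurkat lysate, prepared by Dounce homogenisation, was exposed to eight concentrations from 0.1 to 10 mM for 10 min at room temperature and then 3 min at 37 °C. Solubilisation used 0.8% NP40 with benzonase for 60 min at 4 °C, followed by ultracentrifugation and TMT labelling of the supernatant for LC-MS/MS. After vsn normalisation of intensities, each value is the fold change against the detergent-processed vehicle within each replicate, across three independent experiments.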
# UniProt Q5SGD2|Q5SGD2-3 = target: T2, UniProt Q5SGD2|Q5SGD2-3
# T2 sequence (whole entry): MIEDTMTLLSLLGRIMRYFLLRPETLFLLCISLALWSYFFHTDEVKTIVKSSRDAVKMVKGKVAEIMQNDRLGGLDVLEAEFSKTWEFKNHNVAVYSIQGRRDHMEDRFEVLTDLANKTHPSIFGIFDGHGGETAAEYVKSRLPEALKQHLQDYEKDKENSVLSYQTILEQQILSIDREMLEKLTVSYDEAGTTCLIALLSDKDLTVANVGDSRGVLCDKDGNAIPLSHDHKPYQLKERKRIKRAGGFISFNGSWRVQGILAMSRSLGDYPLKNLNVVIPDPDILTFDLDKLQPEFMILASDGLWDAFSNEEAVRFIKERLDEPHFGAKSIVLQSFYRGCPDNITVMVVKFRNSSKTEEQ
# Method in brief: as §1
# [1] = target: T3, UniProt Q6PJT7-2|Q6PJT7-3|Q6PJT7-5|Q6PJT7-9|Q6PJT7
# T3 sequence (whole entry): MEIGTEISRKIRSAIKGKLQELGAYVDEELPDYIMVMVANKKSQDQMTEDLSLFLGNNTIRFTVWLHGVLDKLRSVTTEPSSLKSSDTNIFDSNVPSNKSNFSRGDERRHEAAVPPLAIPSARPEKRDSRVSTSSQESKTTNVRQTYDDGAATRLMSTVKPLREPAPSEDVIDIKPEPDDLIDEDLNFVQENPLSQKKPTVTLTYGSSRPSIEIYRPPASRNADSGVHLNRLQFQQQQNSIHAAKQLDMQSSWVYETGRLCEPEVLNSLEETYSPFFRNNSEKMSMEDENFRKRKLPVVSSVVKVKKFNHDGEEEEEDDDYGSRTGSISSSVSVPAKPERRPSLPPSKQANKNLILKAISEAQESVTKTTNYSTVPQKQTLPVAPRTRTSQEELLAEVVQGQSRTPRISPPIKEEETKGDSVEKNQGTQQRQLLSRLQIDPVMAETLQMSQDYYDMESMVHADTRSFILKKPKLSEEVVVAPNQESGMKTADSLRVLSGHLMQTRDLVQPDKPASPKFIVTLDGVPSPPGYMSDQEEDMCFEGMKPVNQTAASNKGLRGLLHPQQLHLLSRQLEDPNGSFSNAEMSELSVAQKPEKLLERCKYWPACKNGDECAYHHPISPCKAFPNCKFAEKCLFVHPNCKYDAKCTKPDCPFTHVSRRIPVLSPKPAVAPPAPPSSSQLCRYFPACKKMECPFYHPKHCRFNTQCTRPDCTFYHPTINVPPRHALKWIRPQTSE
# Method in brief: as §1
# UniProt Q8N0Z3 = target: T4, UniProt Q8N0Z3
# T4 sequence (whole entry): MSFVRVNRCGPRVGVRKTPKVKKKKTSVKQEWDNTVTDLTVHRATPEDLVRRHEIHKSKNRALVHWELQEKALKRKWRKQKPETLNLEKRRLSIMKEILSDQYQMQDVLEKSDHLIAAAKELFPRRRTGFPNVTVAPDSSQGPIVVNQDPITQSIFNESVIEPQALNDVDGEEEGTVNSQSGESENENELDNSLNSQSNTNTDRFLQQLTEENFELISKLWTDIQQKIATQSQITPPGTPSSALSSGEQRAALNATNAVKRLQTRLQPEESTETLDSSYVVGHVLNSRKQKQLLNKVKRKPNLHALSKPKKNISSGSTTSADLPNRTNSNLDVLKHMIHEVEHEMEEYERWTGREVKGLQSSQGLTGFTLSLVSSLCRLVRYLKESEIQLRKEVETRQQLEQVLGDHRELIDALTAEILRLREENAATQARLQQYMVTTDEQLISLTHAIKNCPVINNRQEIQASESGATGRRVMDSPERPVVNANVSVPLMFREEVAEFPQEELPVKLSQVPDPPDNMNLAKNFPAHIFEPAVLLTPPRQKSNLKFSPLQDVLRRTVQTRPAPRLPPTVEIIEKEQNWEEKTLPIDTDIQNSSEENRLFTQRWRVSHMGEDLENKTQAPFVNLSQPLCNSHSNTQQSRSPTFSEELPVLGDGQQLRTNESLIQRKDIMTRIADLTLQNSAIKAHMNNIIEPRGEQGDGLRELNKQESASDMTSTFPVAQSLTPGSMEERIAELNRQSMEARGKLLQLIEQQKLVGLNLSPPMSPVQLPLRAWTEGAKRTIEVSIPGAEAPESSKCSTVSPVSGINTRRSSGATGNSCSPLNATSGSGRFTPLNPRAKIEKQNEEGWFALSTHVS
# Method in brief: as §1
# [2] = target: T5, UniProt Q92581-2|Q92581-3|Q92581
# T5 sequence (whole entry): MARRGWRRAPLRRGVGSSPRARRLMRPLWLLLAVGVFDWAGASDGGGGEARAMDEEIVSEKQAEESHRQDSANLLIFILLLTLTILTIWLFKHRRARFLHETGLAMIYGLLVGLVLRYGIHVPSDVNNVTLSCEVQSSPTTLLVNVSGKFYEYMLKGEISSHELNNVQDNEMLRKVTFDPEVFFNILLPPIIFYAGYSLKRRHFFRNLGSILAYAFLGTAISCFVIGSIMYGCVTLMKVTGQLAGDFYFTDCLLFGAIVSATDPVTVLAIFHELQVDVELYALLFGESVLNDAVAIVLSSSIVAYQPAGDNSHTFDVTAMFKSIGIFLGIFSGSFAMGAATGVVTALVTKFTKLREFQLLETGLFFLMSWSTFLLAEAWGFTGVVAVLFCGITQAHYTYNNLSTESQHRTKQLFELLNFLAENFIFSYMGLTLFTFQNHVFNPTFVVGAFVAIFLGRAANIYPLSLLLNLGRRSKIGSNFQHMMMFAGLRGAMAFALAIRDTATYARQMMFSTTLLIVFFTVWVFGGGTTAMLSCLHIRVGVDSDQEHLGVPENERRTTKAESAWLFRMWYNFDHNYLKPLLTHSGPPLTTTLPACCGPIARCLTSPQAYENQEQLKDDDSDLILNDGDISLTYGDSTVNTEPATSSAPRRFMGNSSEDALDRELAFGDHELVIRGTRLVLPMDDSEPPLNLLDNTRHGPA
# Method in brief: as §1
structure (smiles),measurement,setting,value
Nc1ncnc2c1ncn2[C@@H]1O[C@H](COP(=O)(O)OP(=O)(O)NP(=O)(O)O)[C@@H](O)[C@H]1O [adenylyl imidodiphosphate],NP40-soluble protein abundance,UniProt Q58A45|Q58A45-3; concentration: 1mM,1.032 ± 0.0089
same,NP40-soluble protein abundance,UniProt Q58A45|Q58A45-3; concentration: 2mM,1.02 ± 0.024
same,NP40-soluble protein abundance,UniProt Q58A45|Q58A45-3; concentration: 4mM,1.02 ± 0.03
same,NP40-soluble protein abundance,UniProt Q58A45|Q58A45-3; concentration: 6mM,0.999 ± 0.026
same,NP40-soluble protein abundance,UniProt Q58A45|Q58A45-3; concentration: 8mM,1.03 ± 0.022
same,NP40-soluble protein abundance,UniProt Q58A45|Q58A45-3; concentration: 10mM,1.01 ± 0.022
same,NP40-soluble protein abundance,UniProt Q5SGD2|Q5SGD2-3; concentration: 1mM,1.02 ± 0.029
same,NP40-soluble protein abundance,UniProt Q5SGD2|Q5SGD2-3; concentration: 2mM,1.03 ± 0.049
same,NP40-soluble protein abundance,UniProt Q5SGD2|Q5SGD2-3; concentration: 4mM,1 ± 0.019
same,NP40-soluble protein abundance,UniProt Q5SGD2|Q5SGD2-3; concentration: 6mM,1 ± 0.016
same,NP40-soluble protein abundance,UniProt Q5SGD2|Q5SGD2-3; concentration: 8mM,1.02 ± 0.06
same,NP40-soluble protein abundance,UniProt Q5SGD2|Q5SGD2-3; concentration: 10mM,1.006 ± 0.0075
same,NP40-soluble protein abundance,[1]; concentration: 1mM,1.04 ± 0.018
same,NP40-soluble protein abundance,[1]; concentration: 2mM,1.17 ± 0.082
same,NP40-soluble protein abundance,[1]; concentration: 4mM,1.2 ± 0.061
same,NP40-soluble protein abundance,[1]; concentration: 6mM,1.28 ± 0.14
same,NP40-soluble protein abundance,[1]; concentration: 8mM,1.29 ± 0.15
same,NP40-soluble protein abundance,[1]; concentration: 10mM,1.33 ± 0.13
same,NP40-soluble protein abundance,UniProt Q8N0Z3; concentration: 1mM,0.943 ± 0.051
same,NP40-soluble protein abundance,UniProt Q8N0Z3; concentration: 2mM,0.976 ± 0.024
same,NP40-soluble protein abundance,UniProt Q8N0Z3; concentration: 4mM,0.959 ± 0.03
same,NP40-soluble protein abundance,UniProt Q8N0Z3; concentration: 6mM,0.955 ± 0.027
same,NP40-soluble protein abundance,UniProt Q8N0Z3; concentration: 8mM,0.957 ± 0.026
same,NP40-soluble protein abundance,UniProt Q8N0Z3; concentration: 10mM,0.964 ± 0.02
same,NP40-soluble protein abundance,[2]; concentration: 1mM,0.999 ± 0.012
same,NP40-soluble protein abundance,[2]; concentration: 2mM,0.9876 ± 0.0034
same,NP40-soluble protein abundance,[2]; concentration: 4mM,0.957 ± 0.028
same,NP40-soluble protein abundance,[2]; concentration: 6mM,0.9812 ± 0.0025
same,NP40-soluble protein abundance,[2]; concentration: 8mM,0.979 ± 0.025
same,NP40-soluble protein abundance,[2]; concentration: 10mM,0.96 ± 0.026
